Source: PubChem (several laboratories)
BoNT A protease – BoNT/A light chain protease inhibitors, primary screen, biochemical, flow cytometry, MLPCN library; Botulinum neurotoxin type A light chain protease (Clostridium botulinum A str. ATCC 3502); multiplex microsphere protease substrate cleavage; inhibition, % at 10 µM; hit rate 0.17% among 360,000; AID 588499, 2011; in the data active = inhibition above about 30%; inconclusive = no clear call, values can overlap the other calls; note: plate controls were buffer without enzyme for full effect and enzyme alone for no effect
GDH-TPI counter-1 – GDH-TPI coupling enzyme inhibitors, primary screen, artefact control for M. tuberculosis FBA inhibitor project, biochemical, absorbance, full deck; GDH-TPI coupled enzyme counterscreen, NADH absorbance; inhibition, % at 4.8 µM; hit rate 1.2% among 360,000; AID 588335, 2011; in the data active = inhibition above about 30%;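 note: 0% = DMSO wells and 100% = wells lacking the enzyme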
Anthrax LF inh2 – Bacillus anthracis LF protease inhibitors, primary screen, biochemical, multiplex microsphere, MLPCN library; Lethal factor (Bacillus anthracis), P15917; multiplex microsphere protease cleavage assay; inhibition, % at 10 µM; hit rate 0.12% among 360,000; AID 588501, 2011; in the data active = inhibition above about 30%; inconclusive = no clear call, values can overlap the other calls; note: plate controls were buffer without enzyme for full effect and enzyme alone for no effect
Target sequence (P15917 whole entry, looked up): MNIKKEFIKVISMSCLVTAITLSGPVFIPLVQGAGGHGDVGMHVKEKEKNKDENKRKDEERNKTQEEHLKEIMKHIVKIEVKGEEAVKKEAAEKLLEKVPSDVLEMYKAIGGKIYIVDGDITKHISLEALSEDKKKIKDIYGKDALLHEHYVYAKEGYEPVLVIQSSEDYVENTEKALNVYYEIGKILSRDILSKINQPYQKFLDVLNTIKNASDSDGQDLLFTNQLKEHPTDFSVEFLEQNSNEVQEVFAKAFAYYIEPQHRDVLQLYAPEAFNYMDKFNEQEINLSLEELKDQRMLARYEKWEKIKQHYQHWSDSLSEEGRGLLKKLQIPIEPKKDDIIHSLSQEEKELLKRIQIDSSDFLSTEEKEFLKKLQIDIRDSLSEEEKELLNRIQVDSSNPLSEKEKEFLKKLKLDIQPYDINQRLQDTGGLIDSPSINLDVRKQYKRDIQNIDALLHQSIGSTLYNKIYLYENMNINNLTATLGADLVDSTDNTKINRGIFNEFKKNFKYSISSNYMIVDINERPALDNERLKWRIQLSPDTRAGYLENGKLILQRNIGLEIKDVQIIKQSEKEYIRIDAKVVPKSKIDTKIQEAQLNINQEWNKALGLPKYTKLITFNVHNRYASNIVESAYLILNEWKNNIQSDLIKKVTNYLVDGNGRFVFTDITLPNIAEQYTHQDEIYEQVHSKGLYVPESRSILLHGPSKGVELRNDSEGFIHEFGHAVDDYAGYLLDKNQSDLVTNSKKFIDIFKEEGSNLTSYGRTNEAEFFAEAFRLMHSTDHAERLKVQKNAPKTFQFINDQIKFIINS
BoNT F protease – BoNT/F light chain protease inhibitors, primary screen, biochemical, flow cytometry, MLPCN library; AID 588497, 2011; Botulinum neurotoxin type F light chain protease (Clostridium botulinum); hit rate 0.22% among 360,000; inhibition, % at 10 µM; Multiplex microsphere protease cleavage assay; in the data active = inhibition above about 35%, passing the limit was not always enough; inconclusive = no clear call, values can overlap the other calls; note: plate controls were buffer without enzyme for full effect and enzyme alone for no effect
FBA Mtb inh – Mtb FBA enzyme inhibitors, primary screen, biochemical, fluorescence, strain H37Rv; Fructose-bisphosphate aldolase (Mycobacterium tuberculosis (strain ATCC 25618 / H37Rv)), …; purified M. tuberculosis FBA, fluorescence read-out; inhibition, % at 1 µM; hit rate 2.3% among 360,000;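 note: 0% = vehicle and 100% = reference inhibitor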
Bead autofluor – compound fluorescence in toxin protease inhibitor counterscreen; compound autofluorescence counterscreen, microsphere flow cytometry; stronger effect = higher value; fluorescence intensity (concentration not given with the values); hit rate 3.1% among 360,000; in the data active = fluorescence intensity above about 16000; inconclusive = no clear call, values can overlap the other calls
Mtb FBA confirm – M. tuberculosis aldolase blockers, biochemical, fluorescence, strain H37Rv, confirmation | shares compounds with FBA Mtb inh | purified M. tuberculosis FBA, fluorescence read-out | AID 651616, 2012 | hit rate 78% among 5,600 | inhibition, % at 1 µM;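 note: 0% = vehicle wells and 100% = reference inhibitor wells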
GDH-TPI counter-2 – GDH-TPI coupling enzyme inhibitors, artefact control for M. tuberculosis FBA inhibitor project, biochemical, fluorescence, high throughput | hit rate 81% among 5,600 | AID 652141, 2013 | shares compounds with FBA Mtb inh | inhibition, % at 1 µM | GDH-TPI coupled enzyme counterscreen; in the data active = inhibition above about 10%
GDH-TPI dose – GDH-TPI coupling enzyme inhibitors, dose response, artefact control for M. tuberculosis FBA inhibitor project, biochemical, fluorescence, IC50; shares compounds with FBA Mtb inh; GDH-TPI coupled enzyme assay, artifact counterscreen; IC50, µM; hit rate 79% among 170; call rule not given here
Active calls of the source: *; ? = inconclusive; / = no result shown; + = active, no number. The list is not random: actives were taken first. Their share in the collection is about 6.7%. Cut-off read from the data, not from the text of the source, unless noted: active = inhibition above about 27%; inactive = the rest.

SMILES	BoNT A protease	GDH-TPI counter-1	Anthrax LF inh2	BoNT F protease	FBA Mtb inh	Bead autofluor	Mtb FBA confirm	GDH-TPI counter-2	others
CC(C)c1ccc(OCCCCN2CCCCC2)cc1	1	-1	2	2	98*	3191	130*	106*
O=C(Nc1ccc(Cl)cc1)C1CCCN(c2cnccn2)C1 (stereo unspecified)	-1	10	0	5	3	5797	/	/
C=CCC(C(=O)OC)(C(=O)OC)c1ccc([N+](=O)[O-])cc1[N+](=O)[O-]	-1	-5	-4	0	-1	3779	/	/
CCN(CC)C(=O)[C@H]1C[C@H](CC(=O)NCc2ccc(OC)c(OC)c2)C(=O)N2CCc3c([nH]c4cc(-c5ccco5)ccc34)[C@]12C	-1	16	-5	0	46*	3837	144*	105*
CCc1cc(=O)oc2cc(C)cc(OCC(=O)C(C)(C)C)c12	0	14	0	1	65*	2015	126*	106*
NC(=O)C1CCN(C(=O)CCNS(=O)(=O)c2ccccc2F)CC1	0	-5	-5	3	37*	3156	11	6	GDH-TPI dose=>10
CC(=O)Nc1ccc(OCC(O)CN2CCN(S(=O)(=O)c3ccc(NC(C)=O)cc3)CC2)cc1 (stereo unspecified)	0	10	-3	-5	2	11196	/	/
CCOC(=O)CCc1c(C)c2ccc(OCC(=O)OC(C)C)cc2oc1=O	0	13	-4	2	67*	3554	54*	41*
N#Cc1nc(-c2ccc(F)cc2)oc1NCc1ccccc1	0	1	-6	1	81*	3976	165*	120*
CCCc1cc(=O)[nH]c(NCCc2ccccc2)n1	4	18	-4	?	0	3424	/	/
CCOC(=O)N1CCC2(CC1)CC(=O)c1c(ccc3oc(C(=O)O)c(C)c13)O2	0	27	-7	-2	82*	3120	33*	30*
Cc1cc(C)c(-c2cc(C(F)(F)F)no2)c(=O)[nH]1	?	22	0	-5	30*	17034*	+	147*
COc1cc(-c2nc(C(=O)NCC3CCCO3)cc3c2[nH]c2ccccc23)cc(OC)c1OC (stereo unspecified)	0	3	-1	-17	38*	5635	60*	50*
O=C(c1cc(-c2cccnc2)nc2ccccc12)N1CCCc2ccccc21	0	16	-2	-3	-2	2071	/	/
CC(C)[C@H](NC(=O)C1CC(=O)N(c2ccc3c(c2)OCCO3)C1)C(=O)NC1CCCC1 (stereo partly specified)	1	-3	-1	2	96*	5000	+	+
N#Cc1nc(-c2ccco2)oc1NCc1ccccc1Cl	-2	19	20	?	35*	3714	89*	79*
CCCCCC(=O)N/N=C/c1ccc(N(C)C)cc1	0	22	0	-2	20	2169	/	/
Cc1c(NC(=O)CSc2ccc(Cl)cc2)c(=O)n(-c2ccccc2)n1C	0	-8	6	-4	-3	4554	/	/
COc1ccc(S(=O)(=O)N2CCc3ccccc32)cc1C(=O)N(CC(C)C)C1CCS(=O)(=O)C1 (stereo unspecified)	-2	12	-1	14	3	5981	/	/
N#Cc1ccc(-c2ccc(OCC(O)CN3CCCCC3)cc2)cc1 (stereo unspecified)	-4	7	-14	-5	58*	3941	116*	81*
COc1ccc(C2OC34CCCCC3C(C#N)(C#N)C2(C#N)C(=N)O4)cc1 (stereo unspecified)	0	-11	-1	3	39*	2766	80*	67*
Cc1ccc2oc(C(=O)NCc3ccc4c(c3)OCO4)c(C)c2c1	1	-1	-2	1	0	4111	/	/
C(#Cc1ccccc1)CN1CCOCC1	0	0	-8	-6	1	4359	/	/
Cc1ccc(NC(=O)CSc2nnc(-c3cccnc3)n2-c2ccc(C)cc2)cc1	1	0	1	3	3	2880	/	/
COc1ccc(C2CC(c3ccncc3)=NN2c2ccc(S(N)(=O)=O)cc2)cc1 (stereo unspecified)	0	11	-2	-4	68*	3709	109*	88*
SMILES	BoNT A protease	GDH-TPI counter-1	Anthrax LF inh2	BoNT F protease	FBA Mtb inh	Bead autofluor	Mtb FBA confirm	GDH-TPI counter-2	others
COc1ccc(OC)c(NC(=O)c2cc(OC(C)=O)cc(C(=O)Nc3cc(OC)ccc3OC)c2)c1	/	17	/	/	0	/	/	/
CNS(=O)(=O)c1ccc(CCC(=O)N2CCOCC2)cc1	3	6	-6	?	1	3301	/	/
Cc1ccc(-c2noc(C3CCCN(C(=O)c4cccc(F)c4)C3)n2)cc1 (stereo unspecified)	0	-10	1	-36	1	4072	/	/
CCOC(=O)C(=CN=C(N)Nc1nc2ccccc2o1)C(=O)OCC	0	16	-1	-1	32*	2555	29*	23*
COC(=O)[C@]1(CC(C)C)N[C@H](c2ccc(-c3ccc(F)cc3)cc2)[C@@H]2C(=O)N(C)C(=O)[C@@H]21	0	3	4	-4	2	3629	/	/
O=c1c2cn(Cc3ccc(F)cc3)c3ccc(F)cc3c-2nn1Cc1ccc(F)cc1	-1	1	-9	24	2	3878	/	/
Cc1cc2c(c(=O)n1CCc1ccccc1)C(c1ccco1)C(C#N)=C(N)O2 (stereo unspecified)	-1	6	-1	-2	40*	23680*	2	-3
COc1ccc(NC(=O)C2CCC(C)(C(=O)O)C2(C)C)cc1 (stereo unspecified)	0	9	2	-13	4	3696	/	/
COc1ccc(/C=N/NC(=O)CCc2c(C)n[nH]c2C)cc1OC	0	12	1	5	-2	9459	/	/
CCOC(=O)C1(Cc2ccc(OC)cc2)CCN(C(=O)c2cncs2)CC1	1	2	0	0	0	2327	/	/
CCCCn1c(NS(=O)(=O)c2ccc(C)cc2)c(C(=O)OCC)c2nc3ccccc3nc21	2	8	3	-8	16	8987	/	/
CCCCC(=O)Nc1cc([N+](=O)[O-])ccc1Cl	-1	-5	1	-5	5	2382	/	/
COc1ccc(-c2ccc3c(c2)CN(C(=O)CCc2ccccc2)Cc2cnnn2-3)cc1	0	/	-1	10	63*	6934	+	173*
